# S-ASM inh = blocks human secretory acid sphingomyelinase; Potency, µM (series often up to 57.5 µM), inactives show top-dose activity change, negative = inhibition, actives largely listed as inhibitors; placental ASM, HMU-PC fluorogenic substrate, 60 min; P17405; actives 0.006% (n = 340,000); AID 504937; note: potency is the fitted concentration of half-maximal effect
# Target sequence (P17405 47-631 limits assumed): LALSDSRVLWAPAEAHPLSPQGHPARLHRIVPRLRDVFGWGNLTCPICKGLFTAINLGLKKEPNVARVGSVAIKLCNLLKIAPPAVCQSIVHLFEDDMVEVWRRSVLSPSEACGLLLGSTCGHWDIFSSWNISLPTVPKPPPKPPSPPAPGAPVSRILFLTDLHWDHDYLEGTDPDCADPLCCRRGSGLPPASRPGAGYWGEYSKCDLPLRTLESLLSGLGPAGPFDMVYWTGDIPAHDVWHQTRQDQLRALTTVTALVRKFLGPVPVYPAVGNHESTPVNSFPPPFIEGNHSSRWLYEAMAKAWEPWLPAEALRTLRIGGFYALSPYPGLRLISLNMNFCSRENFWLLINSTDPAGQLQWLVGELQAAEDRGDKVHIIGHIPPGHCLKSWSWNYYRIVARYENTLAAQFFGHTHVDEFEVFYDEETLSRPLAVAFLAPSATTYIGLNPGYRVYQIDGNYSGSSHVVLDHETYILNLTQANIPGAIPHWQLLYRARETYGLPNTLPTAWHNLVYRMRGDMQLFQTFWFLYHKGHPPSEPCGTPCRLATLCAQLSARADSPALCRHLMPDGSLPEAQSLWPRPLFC
#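 Human placenta-derived ASM preincubated with compound 10 min at room temperature, then reacted with 9 uM (final) fluorogenic HMU-PC substrate for 60 min at 37 C. Stop solution raises pH to 10; fluorescence read at Ex 386/Em 447 nm.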
# gsp ag = activates gsp, the McCune-Albright syndrome mutation; AID 624287; Potency, µM (titrated, usually from 76.9 µM), inactives show at the highest dose activation (cAMP increase), usual class: activators; gsp mutant cells, cAMP HTRF, 30 min; actives 0.13% (n = 340,000); active = well fitted activation curve with a large enough effect; inconclusive = small, poorly fitted or top-dose-only effect, or another doubt; inactive = no such curve, though single readings can be large or run the other way; cell line not stated here;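 note: phosphodiesterase inhibitor Ro 20-1724 added with compounds to block cAMP breakdown; potency is the fitted concentration of half-maximal effect; nearly all actives have a fitted effect of over 60% in size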
#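 Cells stably selected in G418 were plated at 2000/well, grown 16-24 hr, then given compounds in DMSO with the PDE inhibitor […] (300 uM solution added) for 30 min at 37C; cAMP was read by HTRF.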
# gsp antagonist = gsp mutant antagonism; AID 624288; gsp-mutant cells, cAMP HTRF, 30 min; actives 0.4% (n = 340,000); Potency, µM (doses to about 76.9 µM), without a hit: at the top dose activity change, negative = inhibition, usual class: inhibitors; calls by dose curve; cell line not stated here;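 note: intracellular cAMP measured with PDE inhibitor Ro 20-1724 present during compound exposure; potency is the fitted concentration of half-maximal effect; % is set by controls: 0 for no effect and ±100 for the full control effect; nearly all actives have a fitted effect of over 65% in size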
#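 HTRF cAMP measurement after 30 min RT detection following 30 min, 37C compound treatment alongside […] (added as 300 uM solution) in G418-selected cells seeded at 2000/well and grown 16–24 h.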
# Integrin act MD = integrin-mediated muscular dystrophy alleviation activation. actives 0.064% (n = 350,000). Potency, µM (top dose mostly 38.3 µM), for the others: at the highest dose activation, actives largely listed as activators. AID 624291. alpha7betagal myoblasts, beta-gal FDG fluorescence, 48 h;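 note: potency is the fitted concentration of half-maximal effect; 100% = response of the positive control SU9516; nearly all actives have a fitted effect of over 60% in size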
#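 Alpha7betagal+/- myoblasts (passage 13) were plated 16-24 hr, then exposed to compounds (1:260 dilution of DMSO stock) for 48 hours at 37C. After MPER lysis, β-galactosidase reporter activity was read as FDG fluorescence (ex 480/em 540) after 30 minutes.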
# RXFP1 ag = RXFP1 (human) receptor agonism. Q9HBX9. HEK293T-RXFP1 cAMP TR-FRET, 30 min; response scale: percent of porcine relaxin response, buffer zero. Potency, µM (highest dose often 57.5 µM), inactives show at the top dose activation, most hits filed as activators. actives 0.3% (n = 370,000); note: potency is the fitted concentration of half-maximal effect; % is set by controls: 0 for no effect and ±100 for the full control effect; nearly all actives have a fitted effect of over 60% in size
#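 HEK293 cells stably expressing RXFP1, treated 30 min at 37C with compounds plus PDE4 inhibitor Ro 20174; cAMP measured by HTRF TR-FRET. Normalized to buffer and 29 nM porcine relaxin; EC50 by Hill fit.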
# RXFP1 antagonist = antagonists of human relaxin receptor RXFP1; HEK293-RXFP1, relaxin-stimulated cAMP HTRF, 30 min; stronger effect = lower value; AID 1259400; Q9HBX9; actives 0.59% (n = 350,000); activity change, negative = inhibition, % at 57.5 µM;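 active = activity change of -60% or lower, but not beyond a set lower limit; inconclusive = change between -60% and -40%, or beyond the set limit; inactive = change above -40%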; note: % is set by controls: 0 for no effect and ±100 for the full control effect
# * hit, by the source's call; i = inactive; u = inconclusive; x = not tested or not shown; ! = not active in a repeat; [ ] = another dose, or the depositor's remark. Rows were chosen to be rich in hits. Some 1.1% of all compounds tested hit in one or more screens of this group. Unless noted, calls come from the whole dose curve; as a rule, active = well fitted curve in the direction sought with a large enough effect; inconclusive = small, poorly fitted or top-dose-only effect, or another doubt; inactive = no such curve, though single readings can be large; an effect the other way counts as inactive or inconclusive.
SMILES,S-ASM inh,gsp ag,gsp antagonist,Integrin act MD,RXFP1 ag,RXFP1 antagonist
CCOC(=O)C1=C(N)OC2=C(C(=O)CC(C)(C)C2)C1c1ccc(C)s1 (centres undefined),-2%,-6%[15.4 µM],-19%,21%,-4%,-62*
COc1ccc(C(=O)C2CCCN(S(=O)(=O)c3ccc(C(C)=O)cc3)C2)c(C)c1 (centres undefined),-3%,26%,u,-42%,2%,21
COc1ccc(C(=O)c2sc3nc(C)cc(-c4cccs4)c3c2N)cc1,-7%,10µM*,-15%,-13%,5%,-10
N[C@H](C(=O)O)[C@@H](O)c1ccc(O)c(O)c1,x,x,x,x,x,19
O=C(NNC(=S)NC1CCCCC1)c1sc2ccccc2c1Cl,2%,22%,u,37%,0%,-8
COc1ccc(-c2[nH]ncc2Oc2ccccc2OC)c(O)c1,-3%,-12%,13µM*,3%,0%,-23
Cc1cccc(CS(=O)(=O)c2ncc(Cl)c(C(=O)NCc3ccccc3)n2)c1,1%,-42%,-6%,-62%,-1%,-62*!
Cc1cc(C)c(C(=O)COC(=O)C2CCN(c3ccc(C(F)(F)F)cn3)CC2)cc1C,-8%,4%,7%,16%,1%,x
COc1cccc(-c2ccc(C#N)c(SCC(=O)NCc3ccco3)n2)c1,3%,u,-20%,-23%,35µM*,-5
Cc1cn([C@@H]2O[C@H](CO)[C@@H](O)[C@H]2F)c(=O)[nH]c1=O,x,x,x,x,x,-9
O=[N+]([O-])c1cccc(COc2ncnc3cc([N+](=O)[O-])ccc23)c1,1%,u,0%,5%,28µM*,36
CCOc1ccc(/C=C/[N+](=O)[O-])c2ccccc12,-5%,5%,-2%,-62%,2%,-69*
O=S(=O)(NC(=NCCc1ccc(Cl)cc1)c1ccccc1Cl)c1cccs1,-5%,-2%[15.4 µM],x,6%,1%,-1
O=C1COc2ccc(-c3cc(-c4ccc(F)cc4)c4c(n3)-c3ccccc3OC4)cc2N1,x,x,x,x,8%,x
CC(=O)c1ccc(S(=O)(=O)Nc2cccc(-n3cnnn3)c2)cc1,2%,u,-20%,-5%,5%,5
Cc1cccc(CCN(C(=O)c2csnn2)C(C(=O)NC2CCCC2)c2ccco2)c1 (centres undefined),-3%,3%,-14%,0%,3%,-73*
CCNC(=O)COC(=O)c1cc(-c2ccco2)nc2ccccc12,289%,-23%,-8%,5.6µM*,6%,11
Cc1cc(/C=N/n2cnnc2)c(C)n1-c1ccc(OCc2ccc(Cl)cc2Cl)cc1,u,-2%,4%,-69%,0%,-21
N#CC1=C(N)SC(N)=C(C#N)C1c1cccc(Oc2ccccc2)c1,-9%,25%,28µM*,-23%,3%,-4
O=C(COC(=O)C1COc2ccccc2O1)Nc1cccc(F)c1 (centres undefined),-5%,-10%,-4%,0%,1%,-5
CC(=O)NCc1cc(Cl)c2cccnc2c1O,x,x,x,x,1%,x
COCCCn1c(=S)[nH]c2sc3c(c2c1=O)CCCS3,-5%,18%[15.4 µM],4%,-26%,16µM*,-2
O=C(NCCc1ccc(Cl)cc1)C1CCN(Cc2cc3ccccc3n2Cc2ccccc2)CC1,x,x,x,x,4%,-15
CC(C)CCCC(C)NCCC(C)C (centres undefined),x,x,x,x,x,4
CCCCNC(=O)c1ccc(Cn2c(=S)[nH]c3c([nH]c4ccc(OC)cc43)c2=O)cc1,14%,0%,-2%,-52%,3%,-85*
SMILES,S-ASM inh,gsp ag,gsp antagonist,Integrin act MD,RXFP1 ag,RXFP1 antagonist
O=C(Nc1ccccn1)c1cc(-c2cccnc2)nc2ccc(Br)cc12,-1%,40µM*,13%,-2%,18%,47
O=C(CN1C(=O)C2CCCCC2C1=O)Nc1ccccc1N1CCCC1 (centres undefined),1%,5%[15.4 µM],-23%,6%,-1%,-99*
O=C(CC1C(=O)NCCN1Cc1ccc(-c2ccccc2)cc1)NCC1CC1 (centres undefined),2%,28%[15.4 µM],10%,15%,-1%,-61*
O=C(N/N=C/c1ccc(-c2cccc([N+](=O)[O-])c2)o1)c1ccc([N+](=O)[O-])cc1,-9%,6%[15.4 µM],x,6%,2%,-38
Cc1nn(C2CCS(=O)(=O)C2)c(C)c1C=O (centres undefined),-1%,4%[15.4 µM],16%,-8%,0%,1
CC(=O)c1c(C)[nH]c(C(=O)OCC(=O)Nc2cc(S(=O)(=O)N3CCCC3)ccc2Cl)c1C,-8%,9%,-10%,-22%,-1%,-3
O=C1CSc2ccc(C(=O)O)cc2N1,7%,28%,-1%,0%,0%,-77*
CCOc1ccccc1NC(=O)CSC1=Nc2ccccc2C2=NC(CC(=O)NC3CCCCC3)C(=O)N12 (centres undefined),x,x,x,x,5%,-9
O=C(CCCCn1c(=S)[nH]c2ccsc2c1=O)NCc1ccco1,0%,19%,-2%,-14%,1%,-81*
Cc1ccc(OCC(=O)Nc2cccc(S(=O)(=O)N3CCCC3)c2)cc1C,x,-1%,x,-8%,x,-2
Cc1cc(C)cc(NC(=O)C2CCN(S(=O)(=O)c3cccc(-c4noc(C)n4)c3)CC2)c1,x,x,x,x,2%,-10
O=C(CN1C(=O)/C(=C/c2ccccc2Cl)SC1=S)NC1C=CS(=O)(=O)C1 (centres undefined),-2%,2%,-15%,-24%,2%,-61*
CN(c1ccccc1)S(=O)(=O)c1cccc(NC(=O)c2cc(=O)c3ccccc3o2)c1,-14%,16%,40µM*,-4%,1%,-32
Cc1cc(=O)[nH]c(SCC(=O)Nc2cccc(S(=O)(=O)N3CCOCC3)c2)n1,1%,16µM*,14%,15%,22%,7
O=C(c1ccc(-c2nc3ccccc3s2)o1)N1CCN(c2ccccc2O)CC1,x,-2%[15.4 µM],-32%,21%,0%,-24
Cc1ccc(C)c(NC(=O)CN(C)C(=O)c2ccc(-c3ccc(Cl)cc3)o2)c1,-1%,-23%[15.4 µM],3%,-32%,0%,-22
COc1ccc(/C=C/c2nc(-c3ccccc3O)n[nH]2)cc1OC,-18%,-17%,-10%,1%,-1%,-100*
CC(C)OCCCn1c(SCC(=O)Nc2ccccc2C(F)(F)F)nc2nccnc2c1=O,-1%,40µM*,11%,-12%,u,45
CC(C)Cn1c(N)c(C(=O)COC(=O)c2ccncc2)c(=O)n(C)c1=O,0%,3%,5%,2%,6%,3

# Bioassay records deposited in PubChem BioAssay by National Center for Advancing Translational Sciences (NCATS).
